Gal4-VP16 FLuc: inhibits Gal4-VP16 luciferase reporter, ROR gamma counter-screen | Drosophila S2 Gal4-VP16 UAS-luciferase, luminescence, 20 h | Potency, µM (highest dose often 53.6 µM), without a hit: at the highest dose activity, negative = inhibition, hits mostly inhibitors | 310,000 tested, 3.5% active;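 further: Gal4-VP16 expression switched on by copper sulfate through the metallothionein promoter; potency means the concentration at half of the fitted maximal effect; nearly all actives have a fitted effect of over 50% in size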
FBPA coupling cs: counter-screen for Giardia aldolase inhibitors: coupling enzyme system; coupling enzyme system counterscreen, AmpLite Red fluorescence; 290,000 tested, 0.67% active; AID 2472; activity change, negative = inhibition, % at 58.2 µM, hits read low; in the data active means activity change below about -30%
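Counterscreen of the coupled detection system alone, without aldolase: glyceraldehyde-3-phosphate coupling enzymes plus AmpLite Red readout. Compounds at 57.5 uM final, 10 min RT preincubation, 20 min RT reaction, fluorescence 525/598 nm.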
RORgamma inh: ROR gamma (mouse) transcription inhibition. P51450. Drosophila S2 Gal4-RORgamma UAS-luciferase reporter, 20 h. Potency, µM (titrated, usually from 53.6 µM), inactives show at the highest dose activity change, negative = inhibition, usual class: inhibitors. AID 2551. 310,000 tested, 5.4% active; further: potency means the concentration at half of the fitted maximal effect; nearly all actives have a fitted effect of over 60% in size
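In this cell-based reporter format, copper sulfate (700 uM final) drives Gal4–ROR gamma fusion expression from a metallothionein promoter in Drosophila Schneider cells; compounds preincubated 1 hr, reporter read after 20 hr at ambient temperature.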
TSHR antag: human thyrotropin receptor antagonism | P16473 | TSHR-expressing cells, TSH-stimulated cAMP HTRF, 2 h; stronger effect = lower value | activity change, negative = inhibition, % at 11.5 µM | 330,000 tested, 0.2% active | AID 504810;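 active means activity change below a set negative limit, meaning inhibition stronger than a set level, cut at about -70% in these data; inconclusive means activity change between two set negative limits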
Target sequence (P16473 whole entry, looked up): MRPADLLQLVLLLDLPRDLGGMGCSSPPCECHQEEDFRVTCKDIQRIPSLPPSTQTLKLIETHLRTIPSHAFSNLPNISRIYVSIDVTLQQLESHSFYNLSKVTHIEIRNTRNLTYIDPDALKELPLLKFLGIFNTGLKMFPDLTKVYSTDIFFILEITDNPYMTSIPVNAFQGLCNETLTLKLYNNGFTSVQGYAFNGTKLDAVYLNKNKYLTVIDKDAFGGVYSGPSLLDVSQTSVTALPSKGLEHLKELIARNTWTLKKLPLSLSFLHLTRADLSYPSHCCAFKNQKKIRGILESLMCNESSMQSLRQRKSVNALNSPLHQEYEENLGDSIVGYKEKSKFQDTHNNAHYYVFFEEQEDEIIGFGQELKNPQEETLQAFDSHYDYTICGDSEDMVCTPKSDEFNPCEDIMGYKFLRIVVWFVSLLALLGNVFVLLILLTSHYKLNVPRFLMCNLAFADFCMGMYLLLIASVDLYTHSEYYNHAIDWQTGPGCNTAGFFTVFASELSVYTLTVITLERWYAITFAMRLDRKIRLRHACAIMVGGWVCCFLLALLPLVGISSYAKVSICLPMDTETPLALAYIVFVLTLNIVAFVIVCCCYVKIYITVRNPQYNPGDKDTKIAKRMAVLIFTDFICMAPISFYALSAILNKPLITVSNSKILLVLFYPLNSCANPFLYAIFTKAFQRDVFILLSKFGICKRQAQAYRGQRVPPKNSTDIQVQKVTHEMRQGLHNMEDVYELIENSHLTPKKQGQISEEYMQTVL
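Antagonism was scored as loss of TSH-driven cAMP in TSHR cells, stimulated with 4nM TSH (EC80) for 2 hours at 37 deg C and detected by homogeneous HTRF competition immunoassay.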
ELG1 repair inh: ELG1-dependent DNA repair inhibition; Potency, µM (highest dose often 46.1 µM), without a hit: at the highest dose activity change, negative = inhibition, usual class: inhibitors; HEK293T ELG1-luciferase reporter, luminescence, 16 h; DNA damage induced by 5-fluorouridine; 330,000 tested, 2.3% active; further: potency means the concentration at half of the fitted maximal effect; nearly all actives have a fitted effect of over 55% in size
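Reporter activity after DNA damage by 5-fluorouridine is monitored. Compound-treated cells incubate 16 hr at 37 °C, then ONE-Glo is added for 30 min before luminescence reading.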
* = called active by the depositor; u = inconclusive; x = no result given; [ ] = remark or other dose. In the library only some 8% were active in any assay of this set; here they are far more common. Unless noted, the call rests on the fitted dose curve; in most records, active means well fitted curve in the direction sought with a large enough effect; inconclusive means small, poorly fitted or top-dose-only effect, or another doubt; inactive means no such curve, though single readings can be large; an effect the other way counts as inactive or inconclusive. On the % scale 0 is the no-effect control and ±100 the full control effect.

SMILES	Gal4-VP16 FLuc	FBPA coupling cs	RORgamma inh	TSHR antag	ELG1 repair inh
CO/N=C/c1ccc(N2CCN(C(=O)c3ccc(C)cc3)CC2)c([N+](=O)[O-])c1	u	-11	u	-12	21µM*
CCOC(=O)c1ccc(NC(=O)CC2OCCN(CC)C2=O)cc1 (stereo unspecified)	u	0	20µM*	5	u
Cc1ccc(NC(=O)CC(C)CC(=O)NCc2ccccc2)cc1Cl (stereo unspecified)	1%	1	-5%	-16	-15%
O=C(Nc1cccc(-c2nc3ccccc3s2)c1)c1cc(=O)c2ccccc2o1	-14%	1	24%	-14	9.2µM*
COc1ccc(Br)c(C(=O)N(C)CC(=O)Nc2ccc(N3CCOCC3)cc2)c1	x	x	x	12	3%
O=C(Nc1ccc(-c2nnc3n2CCCCC3)cc1)c1cc2ccccc2o1	7%	-2	u	-7	u
O=C(NNC(=S)Nc1ccccc1C(F)(F)F)c1ccc(Br)o1	-19%	0	u	-1	2%
COc1cc(OC)cc(C(=O)NCc2ccc3[nH]c(C)cc3c2)c1	-23%	-1	6%	4	-10%
CC1=CN2C(=N)/C(=C/c3ccc([N+](=O)[O-])o3)C(=O)N=C2S1	5µM*	-32*	11µM*	-18	u
Cc1cc(=O)[nH]c(N=N/C(=N/Nc2ccc(O)cc2)c2ccccc2)n1	-1%	0	-7%	-8	-11%
COc1ccccc1NS(=O)(=O)c1ccc(C)c(C(=O)N2CCCC2)c1	x	x	x	-5	3%
O=C(Nc1cccc(Cl)c1)N(Cc1nc2ccccc2c(=O)[nH]1)C1CCCC1	u	9	14µM*	0	-26%
CCOC(=O)C1=C(C)OC(N)=C(C#N)C1c1c(C)nn(-c2ccccc2)c1Cl (stereo unspecified)	u	-51*	u	-4	-2%
CC(=O)NNC(=S)NC(=O)C(c1ccccc1)c1ccccc1	3%	1	u	-3	-20%
S=C(Nc1ccccc1)N1N=CCC1c1ccccc1 (stereo unspecified)	7.9µM*	1	u	-6	u
CCOc1ccc(C(=O)Nc2ccc(NC(=O)c3cccs3)cc2)cc1[N+](=O)[O-]	u	1	14µM*	0	u
Cc1ccc([N+](=O)[O-])cc1NC(=S)NC(=O)C(C)(C)C	5%	5	u	-25	-3%
Cc1ccc(C2=NN(CC(=O)NCCN(CC(C)C)CC(C)C)C(=O)CC2)cc1	u	2	34%	30	-4%
Cc1ccc(NC2=CC(=O)c3sc(C)nc3C2=O)cc1	2.5µM*	-16	2.2µM*	x	x
CC1Cc2ccccc2N1C(=S)NC(=O)c1ccco1 (stereo unspecified)	4µM*	-7	4.5µM*	17	0%
Cc1ccc(-c2nnc(Nc3ccc4c(c3)OCO4)c3ccccc23)cc1S(=O)(=O)NC(C)C	0%	-5	u	-8	15µM*
CC(=O)Nc1nc(COc2ccccc2)cs1	-12%	0	2%	-5	u
COc1cnc(-c2ccccn2)nc1NC(C)C	-10%	-36*	u	3	-6%
COc1cc(/C=N/NC(N)=S)ccc1OCC(=O)N1CCOCC1	4%	0	2%	-17	13%
CC(C)=NO[C@@H](C)CN1CCCc2nc(C)c(C)cc21	-14%[10 µM]	-2	-8%[10 µM]	x	x
SMILES	Gal4-VP16 FLuc	FBPA coupling cs	RORgamma inh	TSHR antag	ELG1 repair inh
COc1cc(SC#N)ccc1N=Cc1c(C)[nH]n(-c2ccc(C)c(C)c2)c1=O	4.5µM*	-1	4.5µM*	-8	u
CCOc1ccc(NC(=S)N(CCc2c(C)[nH]c3ccc(C)cc23)Cc2ccco2)cc1	u	-4	u	20	16µM*
COC(=O)c1cccnc1NC(=S)NC1CCCCC1	1.3µM*	2	0.63µM*	-9	u
Cc1c(N=Nc2c(-c3ccc([N+](=O)[O-])cc3)[nH]n(C(N)=S)c2=O)cccc1[N+](=O)[O-]	u	2	0.71µM*	-43	2.1µM*
O=C(NC(=S)Nc1ccc(Cc2ccncc2)cc1)c1ccc(F)cc1	u	3	4.5µM*	-13	u
O=C(Nc1ccc2c(c1)OCCO2)NC1CCCCC1	u	1	u	-9	u
O=C(NNc1ncccc1-n1cccc1)c1ccc(Cl)cc1	u	0	u	2	u
CC(C)(C)NC(=O)C(c1ccc(-c2ccccc2)cc1)N(C[C@H]1CC[C@@H]([C@@H]2CC[C@H](CO)O2)O1)C(=O)c1ccc(-c2ccccc2)cc1 (stereo partly specified)	x	x	x	-4	23µM*
O=C(NC(=S)Nc1ccccc1)c1cc(-c2ccccc2)nc2ccccc12	4.5µM*	0	0.28µM*	-48	-16%
O=C(Nc1cccc(Cl)c1)N1N=CCC1c1ccccc1 (stereo unspecified)	-12%	-5	-34%	-1	-9%
O=c1cc(O)cc(/C=C/c2ccc(O)c(O)c2)o1	x	x	x	-9	x
COc1cc(OC)cc(C(=O)NNC(=O)C(=O)Nc2cc(OC)c(Cl)cc2OC)c1	-2%	14	7.9µM*	-6	-16%
O=C(NC(=S)NCc1ccccc1)c1ccccc1F	u	x	10µM*	23	u
O=C(CNC(=O)N1CC(=O)Nc2ccccc21)Nc1cccc(F)c1	-4%	0	2%	-9	14%
O=C(/C=C/c1ccc(Cl)cc1)Nc1ccc(N2CCOCC2)cc1	9%[10 µM]	4	12%	6	1%
COC(=O)c1sccc1NC(=S)Nc1cccc(F)c1	u	-1	18µM*	6	-2%
COc1cccc(C2CC(=O)Nc3cc(OC)c(OC)cc32)c1 (stereo unspecified)	5%	-1	u	7	7%
CCC1CN(C(=O)N2CCC(C(=O)NCc3cccc(OC)c3OC)CC2)c2cc(C)ccc2O1 (stereo unspecified)	-1%	x	7%	7	15µM*
C=CCNc1nc(Nc2ccccc2F)nc(OCC)n1	11%[10 µM]	1	13µM*	-14	u
COc1ccc(/C=C2\SC(=S)N(CCCC(=O)Nc3ccc(O)cc3)C2=O)cc1	1µM*	0	1.4µM*	-9	u
CCCCOc1cc(NCc2ccccc2)c2ncn(C(C)C)c2c1	x	x	x	8	1%

Screens (PubChem)
